Data as given in PubChem BioAssay (EPA / NIEHS).
Where “and” joins values, the source holds several entries; their conditions need not be identical. Equal entries are not always repeated. A structure can be active in one record and inactive in another. Calls of active or inactive are those of the source. How the source made its calls: active means hit-call score of the fitted dose curve at least 0.9, where 1 is the maximum; inactive means score below 0.9.

Key:
[1] = APR_HepG2_NuclearSize_72hr: Apredica 72-hour HepG2 Assay for Nuclear Size (AID 2282925); conditions: high-content imaging, actives raise or lower the signal
In short: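 HepG2 cells dosed 72 h at 0.39–200 uM (10 concentrations, duplicate) in 0.5% v/v DMSO final. Fixed, Hoechst 33342-stained nuclei imaged; nuclear diameter measured by automated image analysis. Bidirectional fit versus DMSO.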

[2] = ATG_CRE_CIS: Attagene CIS-FACTORIAL HepG2 Assay for human cAMP Responsive Element (CRE) binding protein 3 (AID 2282926); conditions: HepG2 CRE cis-reporter, Attagene multiplexed mRNA; actives raise or lower the signal
In short: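 We dosed HepG2 cells bearing multiple cis-promoter reporter units for 24 h and measured reporter mRNA by RT-PCR with capillary electrophoresis detection. Bidirectional concentration-response fitting used DMSO as negative control.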

[3] = ATG_CMV_CIS: Attagene CIS-FACTORIAL HepG2 Assay for human CMV (Internal Marker) (AID 2282928); conditions: HepG2 CMV promoter reporter, transcription factor profiling; actives raise or lower the signal;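 further: endpoint acts as a background internal control marker rather than a target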
In short: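 After transient transfection of HepG2 with reporter transcription units driven by cis-regulatory promoters, cells receive test chemical for 24 h. Labeled reporter amplicons, digested with HpaI, are sized and quantified by capillary electrophoresis against DMSO.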

[4] = ATG_DR4_LXR_CIS: Attagene CIS-FACTORIAL HepG2 Assay for human Liver X Receptor (LXR), DR4 submotif (AID 2282929); conditions: HepG2 Attagene DR4 cis-reporter, mRNA transcription; actives raise or lower the signal
In short: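 Cells were transfected with multiple reporter transcription units, exposed to chemicals for 24 hours, then lysed for RNA. Reporter mRNA induction was measured by RT-PCR with capillary electrophoresis detection and fitted in both directions relative to DMSO.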

[5] = biological target: Aryl hydrocarbon receptor (Homo sapiens) (UniProt P35869); assay: ATG_Ahr_CIS: Attagene CIS-FACTORIAL HepG2 Assay for human Aryl Hydrocarbon Receptor (Ahr) (AID 2282930); conditions: HepG2 AhR cis-factorial reporter transcription; actives raise or lower the signal
Chain of Aryl hydrocarbon receptor (Homo sapiens) (P35869 whole entry, looked up): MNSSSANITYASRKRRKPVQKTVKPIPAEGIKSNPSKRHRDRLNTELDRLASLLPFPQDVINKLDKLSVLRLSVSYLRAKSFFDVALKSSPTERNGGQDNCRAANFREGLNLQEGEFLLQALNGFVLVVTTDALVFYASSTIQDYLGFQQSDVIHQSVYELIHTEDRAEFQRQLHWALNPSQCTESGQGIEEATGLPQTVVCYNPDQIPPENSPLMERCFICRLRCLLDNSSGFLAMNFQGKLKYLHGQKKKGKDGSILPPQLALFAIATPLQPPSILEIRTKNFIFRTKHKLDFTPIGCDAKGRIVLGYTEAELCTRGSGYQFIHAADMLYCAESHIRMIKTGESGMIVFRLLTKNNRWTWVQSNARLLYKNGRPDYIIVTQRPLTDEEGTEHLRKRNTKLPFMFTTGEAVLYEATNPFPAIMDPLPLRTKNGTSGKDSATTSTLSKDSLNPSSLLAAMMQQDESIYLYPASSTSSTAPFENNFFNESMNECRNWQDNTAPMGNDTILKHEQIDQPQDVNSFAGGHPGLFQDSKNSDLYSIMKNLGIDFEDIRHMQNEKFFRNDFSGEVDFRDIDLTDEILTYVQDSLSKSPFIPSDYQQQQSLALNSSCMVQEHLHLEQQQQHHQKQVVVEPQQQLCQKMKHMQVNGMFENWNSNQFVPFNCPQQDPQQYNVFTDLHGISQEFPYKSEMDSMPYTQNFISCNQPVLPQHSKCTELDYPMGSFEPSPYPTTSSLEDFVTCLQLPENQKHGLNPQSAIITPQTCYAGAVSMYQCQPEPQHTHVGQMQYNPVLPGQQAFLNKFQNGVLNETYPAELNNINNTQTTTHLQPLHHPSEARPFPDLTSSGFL
In short: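 HepG2 cells transiently transfected with cis-element-driven multiplexed reporter units; endogenous AhR activity read as reporter mRNA 24 h after dosing, via RT-PCR, 6-FAM labelling, HpaI digestion and capillary electrophoresis. Bidirectional fit relative to DMSO.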

[6] = ATG_AP_1_CIS: Attagene CIS-FACTORIAL HepG2 Assay for human Activator Protein 1 (AP-1) (AID 2282931); conditions: HepG2 Attagene cis-factorial AP-1 reporter mRNA; actives raise or lower the signal
In short: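 Endogenous transcription-factor activity in human HepG2 liver cells is read through a cis-promoter reporter transcript, sampled 24 h after dosing. Detection uses RT-PCR with capillary electrophoresis; values come from bidirectional fitting relative to DMSO.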

[7] = ATG_AP_2_CIS: Attagene CIS-FACTORIAL HepG2 Assay for human Activator Protein 2 (AP-2) (AID 2282932); conditions: HepG2 AP-2 cis-reporter, Attagene transcription factor profiling; actives raise or lower the signal
In short: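 Multiplexed mRNA reporter assay in HepG2: cis-regulated units report endogenous factor activity after 24 h treatment. Fluorescence from capillary electrophoresis of RT-PCR products gives the signal, with DMSO as baseline.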

[8] = ATG_BRE_CIS: Attagene CIS-FACTORIAL HepG2 Assay for human Bone Morphogenetic Protein (BMP) Response Element (BRE) (AID 2282933); conditions: HepG2 BMP response element reporter, Attagene transcription factor profiling; actives raise or lower the signal
In short: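 Transient MRTU transfection of human HepG2 liver cells; 24 h compound treatment; total RNA isolated, reverse-transcribed, PCR-amplified, 6-FAM labelled, HpaI-cut, capillary electrophoresis. DMSO = negative control/baseline, bidirectional fit.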

[9] = biological target: Transcription factor E2F1 (Homo sapiens) (UniProt Q01094); assay: ATG_E2F_CIS: Attagene CIS-FACTORIAL HepG2 Assay for human E2F Transcription Factor 1 (AID 2282935); conditions: HepG2 Attagene cis-reporter, E2F reporter RNA transcripts; actives raise or lower the signal
Chain of Transcription factor E2F1 (Homo sapiens) (Q01094 whole entry, looked up): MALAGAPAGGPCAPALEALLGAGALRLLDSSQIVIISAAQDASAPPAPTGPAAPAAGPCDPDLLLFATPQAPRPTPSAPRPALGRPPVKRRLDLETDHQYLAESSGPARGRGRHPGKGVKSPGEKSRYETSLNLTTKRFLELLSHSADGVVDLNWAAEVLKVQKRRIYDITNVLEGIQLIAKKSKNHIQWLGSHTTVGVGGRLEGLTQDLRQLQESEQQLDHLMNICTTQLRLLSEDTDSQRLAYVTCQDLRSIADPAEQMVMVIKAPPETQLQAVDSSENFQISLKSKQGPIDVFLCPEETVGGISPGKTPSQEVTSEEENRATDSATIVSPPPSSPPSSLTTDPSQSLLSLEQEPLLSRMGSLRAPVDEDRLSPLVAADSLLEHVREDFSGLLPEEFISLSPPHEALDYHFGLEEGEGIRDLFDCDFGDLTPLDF
In short: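 Measures reporter transcript levels via RT-PCR with capillary electrophoresis detection in HepG2 cells harboring cis-regulated reporter units; 24 h post-dose; bidirectional curve fitting with DMSO as baseline.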

[10] = ATG_E_Box_CIS: Attagene CIS-FACTORIAL HepG2 Assay for human Enhancer Box (E-box) (AID 2282936); conditions: HepG2 E-box cis-reporter transcription, actives raise or lower the signal
In short: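 First, HepG2 cells receive multiple cis-regulated reporter constructs by transient transfection. Next, chemicals are applied for 24 h. Finally, reporter mRNA is quantified via RT-PCR and capillary electrophoresis, with DMSO as baseline.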

[11] = ATG_M_61_CIS: Attagene CIS-FACTORIAL HepG2 Assay for M61 Transcription Factor (Internal Marker) (AID 2282937); conditions: HepG2 Attagene CIS-FACTORIAL M61 internal marker reporter; actives raise or lower the signal
In short: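 Cells were transfected with reporter units under cis-regulatory promoters, treated with chemicals for 24 h, then lysed for RNA. Reporter transcripts were quantified by RT-PCR and capillary electrophoresis, and activity was fitted bidirectionally against DMSO.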

[12] = ATG_M_19_CIS: Attagene CIS-FACTORIAL HepG2 Assay for M19 Transcription Factor (Internal Marker) (AID 2282939); conditions: HepG2 Attagene CIS-FACTORIAL M19 internal marker reporter; actives raise or lower the signal
In short: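 Transfect HepG2 with MRTU reporter library → dose chemical, 24 h → isolate total RNA, reverse-transcribe with oligo(dT) → PCR, 6-FAM label, HpaI cut (2 h, 37 C) → capillary electrophoresis. Bidirectional fit vs DMSO.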

[13] = ATG_ERE_CIS: Attagene CIS-FACTORIAL HepG2 Assay for Estrogen Response Element (ERE) (AID 2282940); conditions: HepG2 ERE cis-reporter, Attagene RNA transcript; actives raise or lower the signal
In short: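 Transient MRTU transfection of human HepG2; cis-element promoters; 24 h dosing; total RNA → RT (oligo dT) → PCR → 6-FAM primer extension → HpaI digest → CE fluorescence. Bidirectional fit, DMSO baseline.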

[14] = ATG_Ets_CIS: Attagene CIS-FACTORIAL HepG2 Assay for human Erythroblast Transformation Specific (ETS) (AID 2282941); conditions: HepG2 ETS cis-reporter transcription, actives raise or lower the signal
In short: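 Human HepG2 hepatoma cells were transiently transfected with promoter-driven reporter constructs and treated for 24 hours. Reporter transcripts were quantified by RT-PCR with fluorescent primer extension; bidirectional curve fitting used DMSO as reference.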

[15] = biological target: Hepatocyte nuclear factor 3-beta (Homo sapiens) (UniProt Q9Y261); assay: ATG_FoxA2_CIS: Attagene CIS-FACTORIAL HepG2 Assay for human Forkhead box A2 (FOXA2) (AID 2282942); conditions: HepG2 cis-reporter transcription factor activity, 24 h; actives raise or lower the signal
Chain of Hepatocyte nuclear factor 3-beta (Homo sapiens) (Q9Y261 whole entry, looked up): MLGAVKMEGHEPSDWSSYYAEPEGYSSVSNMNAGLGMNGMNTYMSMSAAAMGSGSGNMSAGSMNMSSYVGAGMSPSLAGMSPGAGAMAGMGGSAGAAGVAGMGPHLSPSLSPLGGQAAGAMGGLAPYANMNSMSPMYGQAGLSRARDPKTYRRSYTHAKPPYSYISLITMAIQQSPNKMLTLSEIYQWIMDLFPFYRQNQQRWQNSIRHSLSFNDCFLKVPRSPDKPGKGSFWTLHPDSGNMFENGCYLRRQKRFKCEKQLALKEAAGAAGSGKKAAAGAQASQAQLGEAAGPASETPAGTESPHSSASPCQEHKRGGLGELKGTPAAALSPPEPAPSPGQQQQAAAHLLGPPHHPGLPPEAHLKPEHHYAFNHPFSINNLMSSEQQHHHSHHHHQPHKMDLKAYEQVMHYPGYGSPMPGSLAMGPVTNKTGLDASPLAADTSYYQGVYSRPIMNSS
In short: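 Endogenous transcription factor activity was read in HepG2 cells carrying transiently transfected cis-promoter reporter units. After 24 h dosing, reporter mRNA was quantified by RT-PCR and capillary electrophoresis, and values fitted bidirectionally versus DMSO.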

[16] = ATG_FoxO_CIS: Attagene CIS-FACTORIAL HepG2 Assay for human Forkhead box O (FoxO) (AID 2282943); conditions: HepG2 Attagene cis-reporter, FoxO element, mRNA; actives raise or lower the signal
In short: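 HepG2 cells transiently transfected with cis-element-driven reporter units report endogenous FoxO activity. After 24 h chemical exposure, reporter mRNA quantified by RT-PCR, fluorescent labeling, HpaI digestion and capillary electrophoresis; bidirectional fit versus DMSO.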

[17] = ATG_GATA_CIS: Attagene CIS-FACTORIAL HepG2 Assay for human GATA Binding Protein (AID 2282944); conditions: HepG2 GATA cis-element reporter, Attagene multiplex mRNA; actives raise or lower the signal
In short: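 Transient MRTU transfection, HepG2, 24 h compound exposure. Total RNA → oligo(dT) RT → PCR → 6-FAM primer extension → HpaI cut → CE. Bidirectional fit vs DMSO.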

[18] = biological target: Retinoic acid receptor alpha (Homo sapiens) (UniProt P10276); assay: ATG_DR5_RAR_CIS: Attagene CIS-FACTORIAL HepG2 Assay for human Retinoic Acid Receptor Alpha (RARE), DR5 submotif (AID 2282934); conditions: HepG2 Attagene cis-factorial RARE DR5 reporter, mRNA; actives raise or lower the signal
Chain of Retinoic acid receptor alpha (Homo sapiens) (P10276 whole entry, looked up): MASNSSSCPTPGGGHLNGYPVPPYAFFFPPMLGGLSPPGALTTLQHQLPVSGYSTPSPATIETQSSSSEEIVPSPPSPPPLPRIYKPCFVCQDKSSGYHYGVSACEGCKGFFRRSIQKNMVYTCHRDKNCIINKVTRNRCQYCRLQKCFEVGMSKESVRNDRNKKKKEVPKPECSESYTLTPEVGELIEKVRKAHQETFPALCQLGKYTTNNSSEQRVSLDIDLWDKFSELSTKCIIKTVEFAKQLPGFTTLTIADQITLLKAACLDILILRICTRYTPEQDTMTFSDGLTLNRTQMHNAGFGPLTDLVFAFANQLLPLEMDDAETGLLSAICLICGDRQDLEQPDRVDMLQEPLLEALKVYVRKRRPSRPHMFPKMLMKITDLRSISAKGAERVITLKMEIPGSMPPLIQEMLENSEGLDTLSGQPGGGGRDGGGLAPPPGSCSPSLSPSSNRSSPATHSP
In short: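 HepG2 cells transiently transfected with multiplexed reporter units; DR5 cis-element drives reporter through endogenous transcription factors. After 24 h dosing, reporter mRNA quantified by RT-PCR, fluorescent labeling, HpaI digestion and capillary electrophoresis; bidirectional fitting versus DMSO.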

[19] = biological target: CCAAT/enhancer-binding protein beta (Homo sapiens) (UniProt P17676); assay: ATG_C_EBP_CIS: Attagene CIS-FACTORIAL HepG2 Assay for human CCAAT/Enhancer Binding Protein (C/EBP) beta (AID 2282927); conditions: HepG2 Attagene cis-factorial transcription factor reporter; actives raise or lower the signal
Chain of CCAAT/enhancer-binding protein beta (Homo sapiens) (P17676 whole entry, looked up): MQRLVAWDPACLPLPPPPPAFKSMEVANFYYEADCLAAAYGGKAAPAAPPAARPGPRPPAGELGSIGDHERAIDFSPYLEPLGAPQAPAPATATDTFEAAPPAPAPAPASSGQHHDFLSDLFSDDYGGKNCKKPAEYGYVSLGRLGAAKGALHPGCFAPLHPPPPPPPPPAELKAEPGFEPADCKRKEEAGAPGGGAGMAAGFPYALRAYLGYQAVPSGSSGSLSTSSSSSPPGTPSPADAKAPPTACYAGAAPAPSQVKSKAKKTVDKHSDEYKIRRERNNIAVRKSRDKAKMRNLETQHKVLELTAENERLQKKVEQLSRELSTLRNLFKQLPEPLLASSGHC
In short: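 HepG2 transiently transfected with multiplexed reporter units under cis-regulatory promoters reporting endogenous C/EBPb activity. After 24 h exposure, reporter mRNA assayed by RT-PCR, fluorescent labelling, HpaI digestion and capillary electrophoresis; bidirectional fitting versus DMSO.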

[20] = ATG_EGR_CIS: Attagene CIS-FACTORIAL HepG2 Assay for human Early Growth Response 1 (EGR1) (AID 2282938); conditions: HepG2 Attagene CIS-FACTORIAL EGR reporter mRNA; actives raise or lower the signal
In short: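 Endogenous TF activity in HepG2 liver cells was gauged through cis-promoter reporter constructs transiently transfected. After 24 h dosing, reporter mRNA was quantified by RT-PCR and capillary electrophoresis, and curves fitted in both directions versus DMSO.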

Measured: AC50

Cn1c(=O)c2[nH]cnc2n(C)c1=O
not listed: [18] | [19] | [20]
inactive: all other assays above

CC(C)c1nnc2ccc(-c3ocnc3-c3cc(F)ccc3F)cn12
not listed: [1] | [19] | [20]
inactive: all other assays above

FC(F)C(F)(F)COCC1CO1 (stereo not drawn)
active: [13] 118 µM
inactive: [2] | [19] | [3] | [4] | [5] | [6] | [7] | [8] | [18] | [9] | [10] | [11] | [12] | [13] | [14] | [15] | [16] | [17]

OCc1c[nH]c2ccccc12
inactive: [2] | [3] | [4] | [7] | [8] | [18] | [9] | [10] | [11] | [20] | [12] | [14] | [15] | [16] | [17]
active: [3] 25.1 µM | [4] 69 µM and 62.6 µM and 49.8 µM | [6] 47.2 µM [middle of 5 runs] | [8] 48.6 µM and 85.4 µM and 50.3 µM | [13] 8.17 µM [middle of 5 runs] | [15] 1.72 µM and 512 nM and 1.85 µM

FC(F)=C(F)C(F)(F)C(F)(F)C(F)(F)C(F)(F)C(F)(F)C(F)(F)F
not listed: [1] | [19] | [20]
inactive: all other assays above

CCCCC(CC)C(=O)OCCOCCOCCOC(=O)C(CC)CCCC (stereo not drawn)
active: [4] 160 µM
not listed: [5] | [19] | [20]
inactive: all other assays above

O=C(Cl)C(F)(F)C(F)(F)C(F)(F)C(=O)Cl
not listed: [1] | [20]
inactive: all other assays above

CCCCCCCC/C=C\CCCCCCCC(=O)OC[C@@H](O)[C@H]1OC[C@H](O)[C@H]1O
not listed: [5] | [19]
inactive: all other assays above

O=S(=O)(O)CCC(F)(F)C(F)(F)C(F)(F)C(F)(F)C(F)(F)C(F)(F)F
not listed: [1] | [20]
inactive: all other assays above

O=S1(=O)CCCO1
not listed: [18] | [19] | [20]
inactive: all other assays above

O=C1CN(N=Cc2ccc([N+](=O)[O-])o2)C(=O)N1
active: [3] 45.7 µM | [6] 68.5 µM | [13] 27.6 µM
not listed: [1]
inactive: all other assays above

OCCC(F)(F)C(F)(F)C(F)(F)C(F)(F)F
not listed: [1] | [19] | [20]
inactive: all other assays above

O=C(N[C@H](CO)[C@H](O)c1ccc([N+](=O)[O-])cc1)C(Cl)Cl
not listed: [1] | [19]
inactive: all other assays above

CCN(CC)C(=S)SSC(=S)N(CC)CC
inactive: [1] | [5] | [7] | [9] | [11] | [12] | [13]
active: [2] 76 µM | [3] 173 µM | [6] 25.8 µM | [8] 142 µM | [10] 18.9 µM | [14] 158 µM | [16] 152 µM | [17] 158 µM
